HT1080 IDH1KD tx = HT-1080 IDH1 knockdown cell toxicity (counter line); Potency, µM (highest dose often 46.1 µM), without a hit: at the top dose activity, negative = toxicity, most hits filed as cytotoxic; AID 686971; HT-1080 IDH1 knockdown viability, ATP luminescence, 48 h; 360,000 tested, 2% active;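 further: potency means the concentration at half of the fitted maximal effect; 0% = DMSO wells and -100% = cell-free medium wells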
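HT-1080-IDH1KD cells (IDH1 knocked down), 750/well in RPMI with 5% FBS, treated with compound 48 h at 37 degrees C. Viability by CellTiter-Glo luminescence, normalised to DMSO and no-cell wells; concentration-response curves classed.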
IL1B secr inh = blocks inflammasome-driven IL-1 beta release. THP-1 LPS/ATP IL-1B secretion, AlphaLISA, 16 h; hits give low values. activity change, % at 57.5 µM. 360,000 tested, 4.7% active. AID 743279; in the data active means activity change below about -50%; inconclusive means mostly about -30% to -49%
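THP-1 cells pretreated 1 hr with compounds (up to 57.5 uM final), then stimulated with LPS (250 ng/mL final) plus ATP (1.25 mM final); secreted IL-1B measured by AlphaLISA after 16 hr, decreased signal indicating inhibition.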
HT1080NT lethal = kills 2HG-producing HT-1080-NT fibrosarcoma cells; 360,000 tested, 1.6% active; Potency, µM (top dose mostly 46.1 µM), inactives show top-dose activity, negative = less viability, usual class: cytotoxic; HT-1080-NT fibrosarcoma viability, CellTiter-Glo ATP luminescence, 48 h;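 further: NT is the 2HG producing partner of a matched IDH1 knockdown line; potency means the concentration at half of the fitted maximal effect; 0% = DMSO-treated cells and -100% = media-only wells without cells; nearly all actives have a fitted effect of over 55% in size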
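HT-1080-NT fibrosarcoma cells (2HG-overproducing), 750 cells/well in RPMI with 5% FBS, dosed after 2 h and incubated 48 h at 37C. CellTiter-Glo luminescence normalized to DMSO and no-cell wells; concentration-response curves fitted and classed.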
DT40 TDP1 no CPT = qHTS for Inhibitors of human tyrosyl-DNA phosphodiesterase 1 (TDP1): qHTS in cells in absence of CPT; DT40 Tdp1-/- hTDP1 cells, no CPT, ATP luminescence, 48 h; Potency, µM (series often up to 46.2 µM), inactives show at the highest dose activity change, negative = growth inhibition, usual class: inhibitors; 420,000 tested, 15% active; AID 686978, 2013; further: potency means the concentration at half of the fitted maximal effect; nearly all actives have a fitted effect of over 55% in size
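No-CPT arm: Tdp1-/-;hTDP1 DT40 cells (400/well) plus compounds, incubated ≥48 hr at 37 °C. Readout CellTiter-Glo luminescence.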
DT40 TDP1 CPT = DT40-hTDP1 cell growth loss with CPT; chicken DT40 Tdp1-/-;hTDP1 cells + 20 nM CPT, ATP luminescence, 48 h; Potency, µM (highest dose often 46.2 µM), for the others: at the top dose activity change, negative = growth inhibition, usual class: inhibitors; 420,000 tested, 12% active; AID 686979; further: potency means the concentration at half of the fitted maximal effect; nearly all actives have a fitted effect of over 55% in size
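Chicken DT40 Tdp1-/- cells stably complemented with human TDP1 were seeded at 400 cells/well in medium containing 20 nM camptothecin, exposed to pin-transferred compounds, and grown at 37 °C for at least 48 hr. Viability was read as ATP luminescence.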
* hit, by the source's call; ? = inconclusive; nt = no result given; ! = not active in a repeat. In the library only some 19% were active in any assay of this set; here they are far more common. Unless noted, the call rests on the fitted dose curve; in most records, active means well fitted curve in the direction sought with a large enough effect; inconclusive means small, poorly fitted or top-dose-only effect, or another doubt; inactive means no such curve, though single readings can be large; an effect the other way counts as inactive or inconclusive. Unless noted, on the % scale 0 is the no-effect control and ±100 the full control effect.

SMILES	HT1080 IDH1KD tx	IL1B secr inh	HT1080NT lethal	DT40 TDP1 no CPT	DT40 TDP1 CPT
NNc1nc2c(Cl)c(Cl)ccc2s1	-26%	-60*	-14%	?	?
Cc1cccc(C)c1OCc1nc2ccccc2c(=O)n1/N=C/c1c[nH]c2ccccc12	?	-11	-23%	?	21µM*
CCOC(=O)N1CCN(C(=O)c2cc(COc3cccc(C(F)(F)F)c3)on2)CC1	2%	-22	2%	16µM*	?
CSc1nc(N)nc(SCC(=O)Nc2ccc(Cl)cc2)c1C#N	?	-78*	?	21µM*	?
CCOc1ccc(NC(=O)CSC2=Nc3ccccc3C3=NC(CC(=O)NCc4ccco4)C(=O)N23)cc1 (configuration not stated)	nt	nt	nt	23µM*	15µM*
O=C(Nc1ccc(S(=O)(=O)N2CCN(Cc3ccccc3)CC2)cc1)c1cnccn1	-13%	0	-6%	5.2µM*	9.2µM*
CCc1nc2oc3cc(OC)ccc3c(=O)c2c(=O)n1Cc1ccco1	-1%	-6	7%	-28%	-8%
O=C(NCCSCc1ccccc1)c1cc(S(=O)(=O)N2CCOCC2)ccc1F	-3%	24	-1%	?	12µM*
CCCCn1c(N)c(N(CC(C)C)C(=O)CSc2nnc(C)n2-c2ccc(OC)cc2)c(=O)[nH]c1=O	2%	1	9%	15%	7%
Cc1ccc(-c2ccc(=O)[nH]n2)cc1	9%	0	13%	-1%	1%
Cc1ccc(-n2ncc3c2CCCC3NC(=O)CCCN2CCCC2=O)cc1C (configuration not stated)	-2%	13	1%	-3%	-9%
CCCCn1c(C)csc1=Nc1cccnc1	0%	-14	6%	?	?
COc1ccc(NC(=O)c2cc3nc(-c4ccccc4)cc(-c4ccccc4)n3n2)c(OC)c1	18%	-15	17%	10µM*	11µM*
Cc1cccc(NC(=O)C2CCCN(c3ncnc4c3nc3n4CCCCC3)C2)n1 (configuration not stated)	-10%	-12	-5%	7.3µM*	10µM*
COc1ccc(CC(=O)Nc2c(C(=O)Nc3ccc(F)cc3)oc3ccccc23)cc1OC	nt	nt	nt	21µM*	12µM*
CCn1c(SCC(=O)N(C(C)C)C(C)C)nnc1-c1cc2ccccc2cc1O	-18%	-9	-2%	18µM*	23µM*
CN1CCN(Cc2nc3c(c(=O)n(C)c(=O)n3C)n2CCCc2ccccc2)CC1	2%	-2	6%	-14%	-8%
CC(C)(C)OC(=O)N1CCN(C(=O)c2[nH]cnc2C(=O)Nc2nccs2)CC1	17%	9	?	-10%	1%
COCc1nnc(NC(=O)c2ccc(S(=O)(=O)N3CCOCC3)cc2)o1	0%	0	-2%	-3%	-9%
O=C1c2cccnc2C(=O)N1Cc1ccc(S(=O)(=O)N2CCOc3ccccc32)cc1	1%	-14	2%	-18%	-6%
Cc1ccccc1S(=O)(=O)Cc1ccc(C(=O)N2CCN(c3cccc(Cl)c3)CC2)o1	nt	nt	nt	4.6µM*	4.1µM*
O=C(CN1CCN(c2ccc(O)cc2)CC1)Nc1cc(S(=O)(=O)N2CCCCC2)ccc1Cl	-17%	-16	?	10µM*	10µM*
CC(C)Cn1c(/C=C/c2ccccc2)nc2ccccc21	-23%	-66*	?	?	?
COc1ccc(Cn2c(C(=O)O)c(CNC3CCCC3)c3ccc(OC)cc32)cc1	nt	nt	nt	-29%	?
Cc1onc(-c2ccccc2Cl)c1C(=O)NC(=S)Nc1ccc(C(C)(C)C)cc1	-4%	-13	?	?	?
SMILES	HT1080 IDH1KD tx	IL1B secr inh	HT1080NT lethal	DT40 TDP1 no CPT	DT40 TDP1 CPT
COc1cc(Cl)c(NC(=O)C2CCN(S(=O)(=O)c3c(C)noc3/C=C/c3ccccc3F)CC2)c(OC)c1	nt	nt	nt	-2%	6%
O=C(O)c1ccc(-n2c(/C=C/c3ccccc3)nc3ccccc3c2=O)cc1	3%	11	-1%	-3%	?
CCc1ccc(CN2CCc3nc(N4CCN(CC)CC4)ncc3C2)cc1	nt	nt	nt	16µM*	?
CC(c1cccs1)N(C(=O)Nc1ccccc1)C1CCCCC1 (configuration not stated)	15%	1	15%	14µM*	16µM*
CCOc1ccc(NS(=O)(=O)c2cc(Cl)ccc2OC)cc1	-14%	28	-5%	16µM*	?
O=C1CCCN1c1ccc(S(=O)(=O)Nc2ccc3c(c2)OCCO3)cc1	?	-10	5µM*	2.9µM*	3.3µM*
COc1cccc(CNS(=O)(=O)c2ccccc2Br)c1OC	5%	19	0%	?	?
COc1cccc(NC(=O)C2CCCN(S(=O)(=O)c3cccc4nonc34)C2)c1 (configuration not stated)	-3%	18	-18%	-22%	-19%
Cc1ccc(S(=O)(=O)Nc2ccc(Br)cc2C(NCC(=O)O)c2ccccc2)cc1 (configuration not stated)	-12%	8	-4%	6%	-4%
Cc1nn(Cc2ccccc2)c2c1C(c1ccc(Cl)cc1)C(C#N)=C(N)O2 (configuration not stated)	?	12	-25%	21µM*	18µM*
O=C(Nc1ccc(F)cc1)N(Cc1cccs1)Cc1cc2cc3c(cc2[nH]c1=O)OCO3	-11%	?	-13%	16µM*	?
COc1cc(N=Nc2ccc(C)cc2S(N)(=O)=O)c(C)cc1N	-22%	13	?	?	-3%
O=C(N/C(=C\c1ccc([N+](=O)[O-])cc1)C(=O)N1CCCCC1)c1ccccc1Br	10%	3	8%	?	-21%
COc1ccc(NC(=O)c2ccc(C)cc2)c[n+]1[O-]	-10%	7	-6%	-1%	?
NNc1nccc(Nc2ccccc2C(=O)O)n1	-18%	-67*	-11%	-22%	-10%
CC(O)CNCCNCc1c(OCc2ccccc2)ccc2ccccc12 (configuration not stated)	11µM*	-87*	18µM*	23µM*	16µM*
COc1ccc2nc(C)cc(Nc3ccccc3O)c2c1	-8%	?	-10%	?	23µM*
CS(=O)(=O)Nc1ccc(C(=O)NC2CCCC2)cc1	5%	7	10%	3%	1%
COc1cc2c(cc1OC)CN(C(=O)c1ccc(OC)c([N+](=O)[O-])c1)CC2	0%	-2	5%	?	-17%
